# Pf Dd2 inh = qHTS Primary assay for Inhibitors of Plasmodium falciparum Dd2 growth in vitro; hit rate 4.3% among 120,000; P. falciparum Dd2 growth, SYBR Green, 72 h; Potency, µM (highest dose often 28.9 µM), inactives show top-dose activity, negative = inhibition, actives largely listed as inhibitors; active = well fitted inhibition curve with a large enough effect;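 note: plate controls were DMSO vehicle for no effect and reference drug for full effect; nearly all actives have a fitted effect of over 65% in size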
#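 Infected erythrocytes (Dd2, 0.3% parasitemia, 2.5% hematocrit final) are added to compound in RPMI-1640/Albumax II medium, grown 72 h at 37C in low oxygen, then lysed with saponin/Triton-X containing SYBR Green and read by fluorescence.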
# The depositor's hits bear a star; i = inactive; [ ] = dose if it differs, or a comment. The full list was thinned out, with hits kept by preference. Potency is the fitted concentration of half-maximal effect.
SMILES,Pf Dd2 inh
COc1ccc(CN2C=C(C(=O)OCc3noc(C)n3)C(C)=NS2(=O)=O)cc1,13.7%
Cn1c(CNC(=O)CCc2ccnc(N3CCCC3)c2)nc2ccccc21,-15.9%
Cn1nc(C(=O)Nc2ccc(F)c(Cl)c2)c2c1-c1ccccc1S(=O)(=O)C2,8.91µM*
COc1cccc(C2C(C(=O)Nc3ccccc3)=C(C)Nc3nnnn32)c1OC (stereo not given),-24.9%
Cc1ccc(NC(=O)Cn2c(=O)oc3cc(S(=O)(=O)N4CCCCC4)ccc32)c(C)c1,-4.3%
Cc1ccc(NC(=O)C2CCCN(c3nnc(C)c4c(C)n(-c5ccccc5)nc34)C2)cc1Cl (stereo not given),24.4%
Cc1cccc(NC(=O)CSC2=Nc3ccccc3C3=NC(CC(=O)NCc4cccs4)C(=O)N23)c1 (stereo not given),3.16µM*
CC1(C)[C@H](Cc2cc(COc3ccccc3)on2)C[C@@H]1NC(=O)C1CCC1,11.2µM*
CC(C)(C)OC(=O)N1CCC(c2c(C(=O)NCCN3CCC(Cc4ccccc4)CC3)cnn2-c2ccccc2)CC1,2.82µM*
O=C(CC(c1ccccc1)c1ccccc1Cl)N1CCOCC1 (stereo not given),-0.8%
COCCN1C(=O)c2ccccc2C(C(=O)NCCc2ccc(F)cc2)C12CCCC2 (stereo not given),i
COc1ncccc1CNC[C@H]1Cn2c(-c3ccc(F)cc3)cnc2CO1,25.1µM*
Cc1cc(C)cc(CCC(=O)N2CCC3(CC2)C(C(=O)O)CC(=O)N3C)c1 (stereo not given),-21.4%
Cc1ccc(C(=O)N2CCc3cn(C)c4cccc(c34)C2)cc1,-23.1%
CN1c2cc(C(=O)Nc3ccc(F)cc3)ccc2C(=O)N2CCCCCC21 (stereo not given),i
COc1ccc(CNC(=O)[C@@H]2Cc3nc[nH]c3CN2Cc2ccc(CO)o2)cc1,i
COc1ccc(C(=O)N2CCCc3nc(C)nc(-c4ccc(O)cc4)c3C2)cc1,-13.3%
CCC(CC)C(=O)NC[C@H]1O[C@@H](CC(=O)N2CCN(c3ccc(F)cc3)CC2)[C@H](O)[C@@H]1O,-14.3%
Cc1cc(C2CCCN2C(=O)c2ccn(C)n2)on1 (stereo not given),-5.6%
O=C(NCCCc1ccccc1)c1n[nH]c2c1CN(C(=O)c1ccccc1F)CC2,i
CCC(Sc1nc2cc(OC)c(OC)cc2c2nc(-c3ccccc3)nn12)C(=O)Nc1cccc(C)c1 (stereo not given),-2.5%
Cc1ccc(-c2ccccc2CN)c(C)c1,5.01µM*
COC[C@H]1CCCN1Cc1cn(-c2ccccc2)nc1-c1ccc(OC)cc1F,10µM*
O=C(c1cccnc1OC1CCN(Cc2ccccn2)C1)N1CCCCC1 (stereo not given),i
CCN1C(=O)c2ccccc2Sc2ccc(NC(=O)c3ccc(C#N)cc3)cc21,23.3%
SMILES,Pf Dd2 inh
O=C1CC(c2cn[nH]c2C(=O)O)c2c(n[nH]c2-c2cccs2)N1 (stereo not given),-3.7%
O=C(CN1CCOCC1)N1CC(F)(F)C[C@H]1c1nc(C2CC2)no1,21.8%
CC(C)c1ccc(C2N=C(N)Nc3nc4ccccc4n32)cc1 (stereo not given),3.16µM*
O=C(c1ccc(Cl)cc1)N1CCC(N2Cc3cccn3C2=O)CC1,17.1%
CCc1ccccc1Nc1nn2c(=O)c3ccc(C(=O)Nc4cc(C)cc(C)c4)cc3nc2s1,-2.4%
COc1ccc(CC(=O)NC2CCCc3c2[nH]c2ccccc32)cc1OC (stereo not given),-13.6%
COc1cccc(C(CC(=O)NC2CCCCC2)c2c[nH]c3ccccc23)c1OC (stereo not given),-0.9%
COc1ccc(CN2CCCC3(Cc4ccccc4CNC3=O)C2)c(OC)n1 (stereo not given),5.01µM*
O=C(C1CCCC1)N1CCC2(CC1)CC(c1ccccc1)=NO2,19.5%
Cc1cnc(C(=O)N2CCCC(CCc3cccc(F)c3)C2)cn1 (stereo not given),2.0%
O=C(C1CCc2nnc(-c3ccc(Cl)nc3)n21)N1CCCC1 (stereo not given),-1.6%
O=C(c1ccccc1OCC1CCCN(Cc2ccc(O)c(F)c2)C1)N1CCCCC1 (stereo not given),-24.0%
O=C(NCc1ccc2c(c1)OCO2)c1ccc2c(c1)N(Cc1ccccc1)C(=O)c1ccccc1S2=O (stereo not given),29.7%
O=C(C1CC1)N1CCC(OCCOc2cccnc2)CC1,52.7%
CCc1nc(-c2c3n(c(=O)n(CC(N)=O)c2=O)CCCCC3)no1,24.8%
O=C(O)CCC(=O)N[C@H]1CO[C@H]2[C@@H]1OC[C@@H]2Nc1nccc(-c2ccco2)n1,11.5%[44.1 µM]
COc1ccccc1C(=O)N1CCC2(CC1)CC(OC)CCO2 (stereo not given),i
Cc1oc(-c2ccccc2)nc1Cn1c(=O)cc(-c2ccccc2)c2c(C)nn(C)c21,10µM*
Cc1ccc(Cn2c(SCc3ccc(C(=O)N4CCCCCC4)cc3)nc3ccncc32)cc1,11.2µM*
Cc1ccc(C)c(Nc2nn3c(=O)c4ccc(C(=O)NC5CCCCC5)cc4nc3s2)c1,-24.7%
COc1nccc(N2CCC(CC(=O)N(C)CCCc3c(C)nn(C)c3C)CC2)n1,i
COC(=O)c1ccccc1NC(=O)N1CCc2c(sc3c2CCCC3)C1c1ccc(F)cc1 (stereo not given),i
CN(C)C[C@@H]1CN(c2ncccn2)C[C@H]1NC(=O)c1ccc(Cl)cc1,-23.4%
NC(=O)[C@H](CC1CCCCC1)NC(=O)[C@H]1CN(C(=O)C2CCNCC2)CCN1C(=O)c1cccs1,11.5%
CC1=C[C@@H](CNC(=O)CCCC(=O)O)[C@H](C(C)C)C[C@H]1Cc1nc2ccc(Cl)cc2[nH]1,-5.5%
SMILES,Pf Dd2 inh
O=C1NCc2ccccc2CC12CCCN(Cc1ccc(F)cc1)C2 (stereo not given),-24.6%
Cc1cnc(-c2cccnc2)n1C1CCCN(C(=O)C2CC2)C1 (stereo not given),-22.2%
COc1ccc(-c2nc(-c3ccccc3)nc3c2CN(C(=O)c2ccc(C(F)(F)F)cc2)CC3)cc1,8.91µM*
Cc1ccc(N2CCN(C(=O)C3CC(=O)N(c4n[nH]c5cccc(F)c45)C3)CC2)c(C)c1 (stereo not given),i
CCn1nccc1C(=O)N1CCC2(CC1)NC(=O)N(c1cccc(F)c1)N2,24.6%
Cc1ccccc1NC(=O)N1CCC(CCNC(=O)Cc2ccccc2F)CC1,5.7%
Cc1ccc(CN2C(=O)[C@@H]3C[C@@H](O)CN3C3(CN(CC(C)C)C3)C2=O)o1,-6.0%[44.1 µM]
COC(=O)[C@@H]1Cc2c([nH]c3ccccc23)[C@H]2C[C@H](NC[C@H]3CCCO3)C[C@@H](c3ccccc3F)N21,-13.8%
Cc1nc(N2CCC(NC(=O)c3cccnc3)CC2)cc(C(F)(F)F)n1,i
Cc1ccc(CSc2nc3cccnc3n2Cc2ccc(C(=O)NC3CCCCC3)cc2)cc1,-16.1%
OCc1cccc(-c2ccc3ncc(Nc4cccnc4)n3n2)c1,-3.8%[44.1 µM]
COc1ccc(C)cc1NC(=O)N1CC(c2nnc(-c3ccncc3)o2)C2(CCOCC2)C1 (stereo not given),-1.9%
O=C(C#Cc1ccccc1)NC1CCCc2c1cnn2-c1ccc(F)cc1F (stereo not given),-13.8%
CN(C)c1cc(N2CCCC(N)C2)ncn1 (stereo not given),-5.3%[5.79 µM]
CCOc1ccc(C(=O)Nc2c(C)nc(Nc3ccccc3)nc2Nc2ccccc2)cc1OCC,12.6µM*
CCC(=O)N1CCC(Cc2noc(-c3ccncc3)n2)C1 (stereo not given),106.6%
COc1ccc(C)cc1Nc1nc(N)c2cc(OC)c(OC)cc2n1,2.82µM*
COc1ccc(C2CC(=O)c3c([nH]c(C(=O)OC4CCC(C)CC4)c3C)C2)cc1OC (stereo not given),-16.1%

# Compound activity from PubChem BioAssay.
